Assay results published in PubChem BioAssay (NCI).
The panel holds about 83,000 compounds, 20% with a hit somewhere; the sample as a whole holds those more often.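 Testing used 96-well plates and a 48-hour single-concentration exposure. Example: -40 means 40% of the starting cells died.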 Values without a mark were called inactive. Activity calls are given as the source filed them. How the source made its calls: active means growth percent below 10; inactive means the rest.

test system: MALME-3M melanoma; test: NCI-60 one-dose screen, 48 h (100 = growth as untreated, 0 = no growth, -100 = all killed); details: 10 µM

With `Cc1c(O)cnc2nn(-c3ccccc3)c(=N)n12` as the compound, how does the growth read?
Its growth is 124%.

`CC[N+](C)(CC)CCO` was tested. Which growth did it give?
Its growth is 103%.

Which growth does the source give for `CCOC(=O)C/C(C)=N\O` here?
The growth was 98.9%.

Which growth does the source give for `COc1cc(CCN=Cc2ccccc2O)c([N+](=O)[O-])cc1OC` here?
The growth was 89.5%.

`O=[N+]([O-])c1ccc(CO)cc1` was tested. Which growth did it give?
The growth was 99.3%.

For `O=C(Nc1ccccc1C(=O)NCC1CC1)c1cccs1`, which growth is on record?
The growth was 131%.

With `COc1cc(CN)ccc1O` as the compound, how does the growth read?
Its growth is 79.3%.

`N#CC(=Nc1cccc(F)c1)C1=C(O)c2ccccc2C1=O` was tested. Which growth did it give?
Its growth is 87.1%.

How did the growth turn out when `CC(=O)OCC1OC(OC2=C(CC=C(C)C)C(=O)c3ccccc3C2=O)C(OC(C)=O)C(OC(C)=O)C1OC(C)=O` (stereo not drawn) was run?
Its growth is -36.2% (active).

How did the growth turn out when `O=[N+]([O-])c1ccccc1S(=O)c1ccccc1[N+](=O)[O-]` was run?
The growth was 90.4%.

For `CC(=O)OCC1CCCO1` (stereo not drawn), which growth is on record?
The growth was 99.2%.

For `CC(C(=O)O)(C1CCCCC1)C1(O)CCCCC1` (stereo not drawn), which growth is on record?
Its growth is 98.9%.

How did the growth turn out when `COc1cc(/C=C/C(=O)c2ccccc2)cc(OC)c1OC` was run?
Its growth is 76.8%.

How did the growth turn out when `O=C1OC(c2ccc(F)cc2)CC1CN1CCOCC1` (stereo not drawn) was run?
The growth was 95.6%.

Which growth does the source give for `OC1OC(COC(c2ccccc2)(c2ccccc2)c2ccccc2)C(O)C(O)C1O` (stereo not drawn) here?
The growth was 90.6%.

`O=C(NCCNC(=O)c1ccc(Cl)cc1Cl)c1ccc(Cl)cc1Cl` was tested. Which growth did it give?
Its growth is 112%.

How did the growth turn out when `CC(C)(N)COS(=O)(=O)O` was run?
Its growth is 108%.

With `C=CCCCCCCCCCOC(C)=O` as the compound, how does the growth read?
Its growth is 93.1%.

How did the growth turn out when `O=C(NCc1ccco1)Nc1c(Cl)cc(Cl)cc1Cl` was run?
Its growth is 97.3%.

For `CCOC(=O)C1=C(Nc2ccc(Br)cc2)C(=O)N(CC)C1`, which growth is on record?
The growth was 101%.

For `CN(C)c1ccc(C(c2ccc(O)cc2)c2ccc(N(C)C)cc2)cc1`, which growth is on record?
Its growth is 91.5%.

Which growth does the source give for `S=C1NCc2cncnc2N1` here?
Its growth is 112%.

Which growth does the source give for `C/C(=N\NC(=O)c1ccccc1N)c1ccccc1O` here?
The growth was 50%.

With `CC(C)(C)n1nc(C2CC2)c(Br)c1NC(=O)c1ccccc1F` as the compound, how does the growth read?
The growth was 107%.

`O=C(O)CCC(NC(=O)OCc1ccccc1)C(=O)O` (stereo not drawn) was tested. Which growth did it give?
The growth was 96.9%.

Which growth does the source give for `Nc1ccccc1SC(CC(=O)c1ccccc1)c1c(Cl)cccc1Cl` (stereo not drawn) here?
Its growth is 77.1%.

`O=C(O)CSCSCC(=O)O` was tested. Which growth did it give?
Its growth is 105%.

For `NC(CSC(c1ccccc1)(c1ccccc1)c1ccccc1)C(=O)O` (stereo not drawn), which growth is on record?
Its growth is 51.1%.

For `CCCCC1C(=O)N(c2ccccc2)N(c2ccccc2)C1=O`, which growth is on record?
The growth was 97.1%.

With `CCCC[P+](c1ccccc1)(c1ccccc1)c1ccccc1` as the compound, how does the growth read?
Its growth is 41%.

With `CC(CN1CCCCC1)NC(=O)c1scnc1-c1ccccc1` (stereo not drawn) as the compound, how does the growth read?
The growth was 106%.

Which growth does the source give for `COc1ccc(C(=O)C(Br)C(Br)C(=O)O)cc1` (stereo not drawn) here?
The growth was 109%.

`CCOC(=O)c1coc(C(=O)OCC)c1C(=O)OCC` was tested. Which growth did it give?
The growth was 116%.

With `O=C(OCC(O)C1OC(c2ccccc2)OC(COC(=O)c2ccccc2)C1O)c1ccccc1` (stereo not drawn) as the compound, how does the growth read?
The growth was 105%.

`COc1ccc(/C(C#N)=C2C=C/C(=N/O)c3ccccc3\2)cc1` was tested. Which growth did it give?
Its growth is 51.4%.

How did the growth turn out when `Nc1ccc(N)c([N+](=O)[O-])c1` was run?
Its growth is 97.9%.

Which growth does the source give for `Cc1ccccc1C1N=C2Oc3ccccc3C=C2C(=O)N1` (stereo not drawn) here?
Its growth is 51.8%.

For `O=C(Nc1ccccc1)OCCc1ccccc1`, which growth is on record?
Its growth is 107%.

`Cc1cc(/C=C/c2ccc3cc(N(C)C)ccc3[n+]2C)c(C)n1-c1ccccc1` was tested. Which growth did it give?
Its growth is -56.9% (active).

test system: MDA-MB-231 breast; test: as above; details: 10 µM

For `Cc1c(O)cnc2nn(-c3ccccc3)c(=N)n12`, which growth is on record?
The growth was 103%.

How did the growth turn out when `CC[N+](C)(CC)CCO` was run?
The growth was 98.6%.

How did the growth turn out when `CCOC(=O)C/C(C)=N\O` was run?
Its growth is 105%.

How did the growth turn out when `COc1cc(CCN=Cc2ccccc2O)c([N+](=O)[O-])cc1OC` was run?
Its growth is 112%.

`O=[N+]([O-])c1ccc(CO)cc1` was tested. Which growth did it give?
The growth was 95.2%.

`O=C(Nc1ccccc1C(=O)NCC1CC1)c1cccs1` was tested. Which growth did it give?
The growth was 97.1%.

How did the growth turn out when `COc1cc(CN)ccc1O` was run?
Its growth is 86.9%.

How did the growth turn out when `N#CC(=Nc1cccc(F)c1)C1=C(O)c2ccccc2C1=O` was run?
Its growth is 84.5%.

With `CC(=O)OCC1OC(OC2=C(CC=C(C)C)C(=O)c3ccccc3C2=O)C(OC(C)=O)C(OC(C)=O)C1OC(C)=O` (stereo not drawn) as the compound, how does the growth read?
The growth was 6.41% (active).

Which growth does the source give for `O=[N+]([O-])c1ccccc1S(=O)c1ccccc1[N+](=O)[O-]` here?
Its growth is 74%.

Which growth does the source give for `CC(=O)OCC1CCCO1` (stereo not drawn) here?
Its growth is 103%.

How did the growth turn out when `CC(C(=O)O)(C1CCCCC1)C1(O)CCCCC1` (stereo not drawn) was run?
Its growth is 109%.

`COc1cc(/C=C/C(=O)c2ccccc2)cc(OC)c1OC` was tested. Which growth did it give?
Its growth is 79.1%.

For `O=C1OC(c2ccc(F)cc2)CC1CN1CCOCC1` (stereo not drawn), which growth is on record?
Its growth is 105%.

Which growth does the source give for `OC1OC(COC(c2ccccc2)(c2ccccc2)c2ccccc2)C(O)C(O)C1O` (stereo not drawn) here?
Its growth is 91.9%.

`O=C(NCCNC(=O)c1ccc(Cl)cc1Cl)c1ccc(Cl)cc1Cl` was tested. Which growth did it give?
The growth was 91.8%.

`CC(C)(N)COS(=O)(=O)O` was tested. Which growth did it give?
The growth was 93.4%.

`C=CCCCCCCCCCOC(C)=O` was tested. Which growth did it give?
The growth was 97%.

How did the growth turn out when `O=C(NCc1ccco1)Nc1c(Cl)cc(Cl)cc1Cl` was run?
The growth was 101%.

For `CCOC(=O)C1=C(Nc2ccc(Br)cc2)C(=O)N(CC)C1`, which growth is on record?
Its growth is 81.8%.

`CN(C)c1ccc(C(c2ccc(O)cc2)c2ccc(N(C)C)cc2)cc1` was tested. Which growth did it give?
Its growth is 87.3%.

With `S=C1NCc2cncnc2N1` as the compound, how does the growth read?
Its growth is 132%.

With `C/C(=N\NC(=O)c1ccccc1N)c1ccccc1O` as the compound, how does the growth read?
Its growth is 44.7%.

How did the growth turn out when `CC(C)(C)n1nc(C2CC2)c(Br)c1NC(=O)c1ccccc1F` was run?
Its growth is 100%.

For `O=C(O)CCC(NC(=O)OCc1ccccc1)C(=O)O` (stereo not drawn), which growth is on record?
The growth was 97%.

With `Nc1ccccc1SC(CC(=O)c1ccccc1)c1c(Cl)cccc1Cl` (stereo not drawn) as the compound, how does the growth read?
The growth was 86.6%.

For `O=C(O)CSCSCC(=O)O`, which growth is on record?
The growth was 107%.

How did the growth turn out when `NC(CSC(c1ccccc1)(c1ccccc1)c1ccccc1)C(=O)O` (stereo not drawn) was run?
Its growth is 4.8% (active).

`CCCCC1C(=O)N(c2ccccc2)N(c2ccccc2)C1=O` was tested. Which growth did it give?
The growth was 103%.

`CCCC[P+](c1ccccc1)(c1ccccc1)c1ccccc1` was tested. Which growth did it give?
Its growth is 84.3%.

Which growth does the source give for `CC(CN1CCCCC1)NC(=O)c1scnc1-c1ccccc1` (stereo not drawn) here?
Its growth is 114%.

For `COc1ccc(C(=O)C(Br)C(Br)C(=O)O)cc1` (stereo not drawn), which growth is on record?
Its growth is 111%.

Which growth does the source give for `CCOC(=O)c1coc(C(=O)OCC)c1C(=O)OCC` here?
The growth was 107%.

With `O=C(OCC(O)C1OC(c2ccccc2)OC(COC(=O)c2ccccc2)C1O)c1ccccc1` (stereo not drawn) as the compound, how does the growth read?
Its growth is 107%.

With `COc1ccc(/C(C#N)=C2C=C/C(=N/O)c3ccccc3\2)cc1` as the compound, how does the growth read?
The growth was 10.2%.

Which growth does the source give for `Nc1ccc(N)c([N+](=O)[O-])c1` here?
Its growth is 80.9%.

`Cc1ccccc1C1N=C2Oc3ccccc3C=C2C(=O)N1` (stereo not drawn) was tested. Which growth did it give?
The growth was 32.5%.

With `O=C(Nc1ccccc1)OCCc1ccccc1` as the compound, how does the growth read?
Its growth is 119%.

With `Cc1cc(/C=C/c2ccc3cc(N(C)C)ccc3[n+]2C)c(C)n1-c1ccccc1` as the compound, how does the growth read?
The growth was -18.9% (active).
